Common to all, as to assay: NCI-60 one-dose screen, 48 h (100 = growth as untreated, 0 = no growth, -100 = all killed)
Holding throughout (conditions): 10 µM unless noted

The subject of experiment [1] is SR leukemia.
The subject of experiment [2] is RPMI-8226 leukemia.
The test system of experiment [3] is OVCAR-8 ovarian.
Experiment [4] deals with OVCAR-5 ovarian.
Experiment [5] relates to OVCAR-4 ovarian.
The subject of experiment [6] is SK-OV-3 ovarian.
Experiment [7] has as its system IGROV1 ovarian.
The test system of experiment [8] is OVCAR-3 ovarian.
Experiment [9] concerns HS 578T breast.
Experiment [10] deals with NCI/ADR-RES ovarian.

The values below come from PubChem BioAssay (NCI).

The panel holds about 83,000 compounds, 20% with a hit somewhere; the sample as a whole holds those more often.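 Values shown are percent growth following 48 h exposure of cells in 96-well plates to a single concentration of compound; below 10 was considered active.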 A number with no mark means an inactive call. Activity calls are given as the source filed them.

In the case of `COc1cc(CCn2nnc3c(Nc4ccc(N5CCOCC5)cc4)ncnc32)cc(OC)c1`, the growth in experiment [1] is 64.2%; in [2], 72.8%; in [3] it was 109%; in experiment [4], 95.3%; in experiment [5] it was 91.1%; in [6] it was 112%. Moreover, the growth in experiment [7] was 110%; in experiment [8] it was 92.8%; in experiment [9] it was 91.2%; in experiment [10] it was 86.3%.
As for `COc1cc(OC)c(C(=O)/C=C/c2cccc(C(F)(F)F)c2)c(OC)c1`, the growth in experiment [1] is 6.07% (active); in [2], 1.61% (active); in experiment [3], 14.1%; in [4], 42.4%; in experiment [5], 31.4%; in experiment [6], 42.1%. For the same compound, the growth in [7] was 11.8%; in experiment [8] it was 17.5%; in [9] it was 15.4%; in [10], 17.1%.
As to `CCn1c(=O)c2c(=O)c3c4c(oc3oc2c2ccccc21)C(=O)c1ccccc1C4=O`, the growth in experiment [1] is 80.8%; in experiment [2], 33.5%; in [3], 10.2%; in [4], 118%; in experiment [5] it was -99.5% (active); in [6] it was 102%. Moreover, the growth in [7] was 68.3%; in experiment [8] it was -16.3% (active); in [9], 93.7%; in experiment [10], 45.8%.
In the case of `O=S(=O)(NCCNc1nccc(-c2c(-c3ccccc3)nc3sccn23)n1)c1ccc(O)cc1`, the growth was 18.2% in [1]; 52.8% in experiment [2]; 40.8% in [3]; 87.1% in experiment [4]; 56.5% in [5]; 65.3% in experiment [6]. Besides, the growth is 22% in experiment [7], 38.9% in experiment [8], 64.6% in [9] and 85.5% in experiment [10].
Regarding `O=C(NNC(=S)Nc1ccccc1)c1ccccn1`, the growth in experiment [1] is 9.67% (active); in [2] it was 37.6%; in experiment [3] it was 23.2%; in experiment [4], 51.3%; in [5], 20.1%; in [6] it was 33.5%. The growth in [7] was 21.2%; in [8], 33.6%; in experiment [9], 65.8%; in experiment [10] it was 24.7%.
As to `COc1ccc(Cn2cc(COc3cc(/C=C/C(=O)c4cc(OC)c(OC)c(OC)c4)ccc3OC)nn2)cc1`, the growth in experiment [1] is 5.65% (active); in experiment [2] it was -2.32% (active); in experiment [3] it was 46.6%; in experiment [4], 81.3%; in [5], 51%; in [6] it was 72%. For the same compound, the growth was 88.8% in experiment [7], 54.3% in [8], 83.3% in [9] and 46.2% in experiment [10].
`O=C(Nc1ccccc1)OCC1OCOC(COC(=O)Nc2ccccc2)C1OC(=O)Nc1ccccc1` (stereo not given): the growth in experiment [1] was 18.1%; in experiment [2] it was 40.1%; in experiment [3], 32%; in experiment [4], 52.5%; in experiment [5], -44.6% (active); in experiment [6] it was 91.5%. For the same compound, the growth in experiment [7] was 70.8%; in experiment [8], 28.8%; in experiment [9] it was 67.7%; in [10] it was 69.8%.
As for `CS(=O)(=O)N(c1cc(-c2ccc3ncnc(Nc4cccc(Cl)c4)c3c2)cnc1Cl)S(C)(=O)=O`, the growth in experiment [1] is 22.8%; in experiment [2], -6.09% (active); in [3], 23.8%; in [4], 12.1%; in [5], 43.3%; in experiment [6], -11.1% (active). The growth in [7] was -38.3% (active); in experiment [8], 11.1%; in experiment [9] it was -3.12% (active); in experiment [10], 42.2%.
On to `COc1ccc(C2CC(c3cccs3)=NN2c2ccc(S(=O)(=O)NC(=O)Nc3ccc(C)cc3)cc2)cc1` (stereo not given), for which the growth in [1] is 84.7%; in experiment [2], 83.4%; in experiment [3], 99.8%; in experiment [4] it was 115%; in experiment [5] it was 106%; in experiment [6], 78.3%. In addition, the growth in [7] was 108%; in experiment [8], 98.2%; in experiment [9] it was 96%; in experiment [10] it was 103%.
For `O=S(=O)(NCCCNc1nccc(-c2c(-c3ccc(O)cc3)nc3sccn23)n1)c1ccc(F)cc1`, the growth is 3.07% (active) in experiment [1]; -13% (active) in experiment [2]; 14.2% in experiment [3]; 14.4% in experiment [4]; 14.9% in experiment [5]; -4.21% (active) in experiment [6]. In addition, the growth is 5.53% (active) in experiment [7], 23% in experiment [8], 11.5% in experiment [9] and 48.9% in [10].
In the case of `CCCS(=O)(=O)c1nc(NC2CC2)cc(-c2ccc3c(ccn3C3CC(C)(C)NC(C)(C)C3)c2)n1`, the growth in experiment [1] was -14.5% (active); in [2], -32.6% (active); in [3] it was -52.8% (active); in [4], -15.2% (active); in experiment [5] it was -70.6% (active); in experiment [6], 92.6%. The growth in experiment [7] was -51% (active); in [8], -89.4% (active); in [9] it was -11.4% (active); in experiment [10], 41.5%.
For `COc1cc(-n2nc(C(=O)Nc3ccc(C(=O)O)cc3)nc2-c2ccccc2)cc(OC)c1OC`, the growth in [1] is 118%; in [2], 108%; in experiment [3], 86.3%; in [4], 86.3%; in experiment [5], 110%; in experiment [6], 64.3%. In addition, the growth in experiment [7] is 51%; in experiment [8], 94.4%; in experiment [9], 97.5%; in experiment [10], 89.1%.
With `c1ccc2nc(-c3ccc4ccccc4n3)ccc2c1`, the growth was 86.8% in [1]; 90.8% in experiment [2]; 98.6% in experiment [3]; 97.2% in experiment [4]; 92.3% in [5]; 90.1% in [6]. In addition, the growth in [7] is 79.5%; in experiment [8], 97.4%; in [9] it was 105%; in experiment [10], 99.7%.
Consider `COc1ncc(-c2ccc3ncnc(Nc4cccc(Cl)c4)c3c2)cc1NS(=O)(=O)CCN1CCOCC1`, for which the growth in experiment [1] was 9.25% (active); in experiment [2] it was 12.7%; in experiment [3], 16.9%; in experiment [4], 6.39% (active); in experiment [5], 33.1%; in experiment [6], -25.9% (active). In addition, the growth in [7] is -36.9% (active); in experiment [8], 5.82% (active); in experiment [9], -21.1% (active); in experiment [10], 30.1%.
Regarding `CCN(C(=O)c1cc2ccccc2[nH]1)[C@H]1CCC[C@@H](NCc2ccc(OC)cc2)C1`, the growth in experiment [1] was 69.2%; in experiment [2] it was 86%; in experiment [3], 100%; in experiment [4], 85.5%; in experiment [5], 83.3%; in experiment [6] it was 96.6%. The growth in [7] is 85.4%; in experiment [8], 89.6%; in [9], 89.3%; in [10] it was 88.4%.
As to `CCCCCCCN(CCCCCCC)C(=N)c1ccc(OC)c2ccccc12`, the growth in experiment [1] was -48.6% (active); in experiment [2], -48.8% (active); in [3], -66.3% (active); in [4] it was -82.4% (active); in experiment [5], -98% (active); in experiment [6], -68.2% (active). For the same compound, the growth in experiment [7] was -73.5% (active); in experiment [8] it was -94.6% (active); in experiment [9] it was -60.6% (active); in [10], -75.7% (active).
In the case of `NC(=S)NN=C1CCCCC1`, the growth in experiment [1] is 72.1%; in [2] it was 68.8%; in experiment [3], 68.6%; in experiment [4], 104%; in [5], 53.6%; in [6], 73%. Moreover, the growth in [7] was 83.7%; in experiment [8] it was 38%; in [9], 82.3%; in experiment [10], 72.6%.
In the case of `Cc1ccc(S(=O)(=O)OCC(=O)Nc2ccc(C(=O)O)c(O)c2)cc1`, the growth is 45.7% in experiment [1]; 92% in experiment [2]; 97.7% in experiment [3]; 102% in experiment [4]; 86.9% in experiment [5]; 127% in [6]. Also, the growth in experiment [7] was -17.7% (active); in experiment [8] it was 118%; in experiment [9], 118%; in experiment [10] it was 88%.
Take `O=C(/C=C/CN1CCCCC1)Nc1cc2c(Nc3ccc(F)c(Cl)c3F)ncnc2cc1OCCOC(F)F`: the growth in experiment [1] is 11.5%; in experiment [2], 12.7%; in experiment [3] it was 19.5%; in experiment [4], 34.8%; in experiment [5], 12.9%; in [6], -6.19% (active). The growth in [7] is -9.94% (active); in [8] it was 0.43% (active); in experiment [9] it was -7.08% (active); in experiment [10], 9.16% (active).
In the case of `Clc1nc2ccccc2nc1CI`, the growth in experiment [1] is 8.99% (active); in experiment [2], 77.6%; in experiment [3], 90.4%; in experiment [4], 109%; in experiment [5], 94.3%; in [6] it was 104%. Also, the growth was 72.7% in experiment [7], 123% in experiment [8], 115% in experiment [9] and 98.9% in experiment [10].
`O=S(=O)(NCCCNc1cc(-c2cn(-c3ccccc3)nc2-c2cccc(O)c2)ccn1)c1ccc(C(F)(F)F)cc1`: the growth was 8.04% (active) in experiment [1]; 15.4% in [2]; 53% in [3]; 57.8% in experiment [4]; 45.1% in [5]; 54.8% in [6]. Moreover, the growth in [7] was 58.9%; in experiment [8], 49.6%; in [9] it was 22.6%; in experiment [10] it was 35%.
On to `CSc1ccccc1C#C/C=C\C#Cc1ccccc1N1CCCC1=O`, for which the growth was 12.5% in experiment [1]; 22.2% in [2]; 74.9% in [3]; 72.2% in experiment [4]; 59.7% in experiment [5]; 85.8% in [6]. Besides, the growth is -32.2% (active) in experiment [7], 50.9% in experiment [8], 98% in experiment [9] and 41.5% in experiment [10].
As for `COc1cc(-c2csc(NC(=O)Nc3ccc(Cl)cc3Cl)n2)cc(OC)c1OC`, the growth in experiment [1] was 23.1%; in [2], 30%; in experiment [3] it was 45.4%; in experiment [4], 75.8%; in experiment [5] it was 55.5%; in [6] it was 55.5%. Also, the growth was 51.7% in experiment [7], 20.5% in experiment [8], 34.5% in [9] and 9.75% (active) in experiment [10].
Take `O=C(c1c[nH]c2ccccc12)C(Sc1nc2ccccc2c(=O)[nH]1)c1ccccc1` (stereo not given): the growth in experiment [1] was 67.9%; in experiment [2], 91.1%; in experiment [3], 93.3%; in [4], 88%; in experiment [5], 95.9%; in experiment [6], 104%. Besides, the growth in [7] is 19.1%; in [8], 96.6%; in experiment [9], 88.6%; in experiment [10] it was 99.8%.
For `CC1=CNNc2c3ncnc-3ncn21`, the growth in experiment [1] was 97.4%; in experiment [2], 103%; in experiment [3] it was 107%; in [4], 101%; in experiment [5], 111%; in experiment [6], 103%. Besides, the growth was 108% in experiment [7], 105% in [8], 110% in experiment [9] and 105% in [10].
